Source: PubChem BioAssay (NCI)
The panel holds about 83,000 compounds, 20% with a hit somewhere; the sample as a whole holds those more often.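 Values shown are percent growth following 48 h exposure of cells in 96-well plates to a single concentration of compound; below 10 was considered active.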 Unmarked numbers belong to inactive results. Calls of active or inactive are those of the source.

Assays:
Test in all cases: NCI-60 one-dose screen, 48 h (100 = growth as untreated, 0 = no growth, -100 = all killed)
Settings in all cases: 10 µM unless noted
T-47D breast = system: T-47D breast
BT-549 breast = system: BT-549 breast
MDA-MB-435 melanoma = system: MDA-MB-435 melanoma
SW-620 colon = system: SW-620 colon
MCF7 breast = system: MCF7 breast
HCT-116 colon = system: HCT-116 colon
HCC-2998 colon = system: HCC-2998 colon
KM12 colon = system: KM12 colon

SMILES | growth (T-47D breast) | growth (BT-549 breast) | growth (MDA-MB-435 melanoma) | growth (SW-620 colon) | growth (MCF7 breast) | growth (HCT-116 colon) | growth (HCC-2998 colon) | growth (KM12 colon)
CCn1cc(C2NC(=O)c3cc(F)ccc3N2)c2cccc(Cl)c21 (stereo unspecified) | 58.3% | 26.9% | -31.7% (active) | 20.8% | 15.5% | 8.12% (active) | 7.64% (active) | 19.2%
c1ccc([P+](CCC[P+](c2ccccc2)(c2ccccc2)c2ccccc2)(c2ccccc2)c2ccccc2)cc1 | 45.2% | 75.9% | 38.6% | 85.4% | 59% | 67.5% | 48.1% | 45.5%
CCOC(=O)/C=C\C(=O)NC(N)=O | 89.1% | 100% | 106% | 107% | 96.3% | 86.4% | 95.2% | 106%
O=P([O-])(O)OP(=O)([O-])O.[NH-][C@H]1CCCC[C@@H]1[NH-].[OH-].[OH-].[Pt+4] | 114% | 117% | 99.3% | 105% | 96.7% | 101% | 98.8% | 104%
Nc1c(C(=O)Nc2c(Cl)cccc2Cl)sc2nc3c(cc12)CCCCC3 | 57.7% | 52.6% | 9.69% (active) | 46.1% | 18.4% | 62.3% | 57% | 53.6%
COc1ccc(/C=N/NC(=O)Cn2c(Cc3cccc4ccccc34)nc3ccccc32)cc1 | 85.8% | 107% | 103% | 109% | 92.4% | 100% | 107% | 98%
COc1cccc(C2CC(=O)Nc3c2c(C)nn3-c2nc3ccccc3[nH]2)c1OC (stereo unspecified) | 64.5% | 87.1% | 58.5% | 77.1% | 62.5% | 36.2% | 120% | 67.9%
COC1=CC(c2ccc[nH]2)=N/C1=C\c1[nH]c(C)c(C(=O)CCC(=O)Oc2ccc3c(c2)CCC2C3CC[C@]3(C)[C@@H](O)CC[C@@H]23)c1C (stereo partly specified) | 20.5% | 27% | 11.9% | -51.1% (active) | 13.6% | -84.2% (active) | 9.51% (active) | 3.48% (active)
COc1ccccc1OCC(=O)Nc1sc2c(c1C(N)=O)CCC2 | 62.5% | 85.6% | 78.9% | 64.5% | 27.8% | 63.1% | 58.8% | 105%
COC(=O)c1ccc2nc(-c3cc4ccccc4n3C)n(CCCCOc3cc4c(cc3OC)C(=O)N3CCC[C@H]3C=N4)c2c1 | 4.1% (active) | -53.6% (active) | -88.6% (active) | -23% (active) | 2.44% (active) | 8.52% (active) | -17.6% (active) | -29.2% (active)
COC(=O)C(CC(=O)c1ccc(-c2ccccc2)cc1)c1ccccc1 (stereo unspecified) | 51.9% | 71.2% | 5.69% (active) | 26.9% | 16.2% | 23.5% | 96.5% | 55.6%
COC(=O)CC/C(C)=N\Nc1ccc([N+](=O)[O-])cc1 | 42% | 89.1% | 31.7% | 54.4% | 77.1% | 54.1% | 66.1% | 24.3%
COc1cc(-c2csc(NC(=O)Nc3ccc(Cl)cc3Cl)n2)cc(OC)c1OC | 26.6% | 38.3% | -7.76% (active) | 28.8% | 11.8% | 19.3% | 60.1% | 24.6%
CC(=O)/C=C/c1cc2cc(Cl)ccc2[nH]c1=O | 50% | 65.5% | 94.2% | 80.4% | 30.5% | 48.1% | 95.2% | 60%
CN1CCN(CCCOc2ccc3nc(Nc4ccc(C(F)(F)F)c(Cl)c4)ccc3c2)CC1 | 39.9% | 80.9% | -74.9% (active) | -70.4% (active) | -69.5% (active) | 0.975% (active) | -71.1% (active) | -14.3% (active)
CCn1cc(C(=O)O)c(=O)c2cc(F)c(N3CCN(S(=O)(=O)c4c(C)cc(C)cc4C)CC3)cc21 | 74.1% | 73.7% | 89.1% | 95.1% | 93.7% | 79.2% | 82.5% | 87.2%

SMILES | growth (T-47D breast) | growth (BT-549 breast) | growth (MDA-MB-435 melanoma) | growth (SW-620 colon) | growth (MCF7 breast) | growth (HCT-116 colon) | growth (HCC-2998 colon) | growth (KM12 colon)
O=C(Cc1c(F)cccc1Cl)Nc1ccc(S(=O)(=O)Nc2ncccn2)cc1 | 102% | 90.8% | 101% | 102% | 96.2% | 102% | 97.3% | 111%
Cc1ccc(S(=O)(=O)OCC(=O)Nc2ccc(C(=O)O)c(O)c2)cc1 | 106% | 89.2% | 114% | 105% | 105% | 96.2% | 87.6% | 110%
CC1CCN(C(=O)CSc2nc3sc4c(c3c(=O)[nH]2)CCCC4)CC1 | 102% | 95.2% | 95.6% | 108% | 109% | 112% | 120% | 120%
COc1cc(/C=C\c2cc(OC)c(OC)c(OC)c2)cc(N/C=C\C(=O)c2c[nH]c3ccccc23)c1OC | -5.64% (active) | 41.2% | 29.1% | -76% (active) | 4.09% (active) | -82.9% (active) | 83.2% | 49.2%
O=c1[nH]c(CN2CCN(c3ccccc3F)CC2)nc2sc3c(c12)CCC3 | 99.1% | 98.8% | 118% | 105% | 107% | 105% | 117% | 106%
Nc1nc(-c2ccccc2)cs1 | 96.7% | 116% | 107% | 108% | 94.4% | 94.8% | 104% | 106%
CC1CCc2c(sc(NC(=O)CSc3nnc4ccccn34)c2C(N)=O)C1 (stereo unspecified) | 105% | 142% | 99% | 109% | 96% | 104% | 105% | 108%
COc1cc(NC(=O)c2cc3ccccc3nc2Nc2ccc(F)cc2)cc(OC)c1OC | 22.1% | 30.7% | 27% | 54.4% | 24.2% | 35.8% | 65.9% | 42.7%
Cn1c(=O)c2c(nc3n2CCN(CCc2ccc(OCCN4CCOCC4)cc2)C3)n(C)c1=O | 93.6% | 109% | 105% | 105% | 95.7% | 109% | 122% | 103%
O=C1OC(c2ccccc2)=N/C1=C\c1ccc([N+](=O)[O-])cc1 | 106% | 101% | 106% | 92.4% | 103% | 97.8% | 108% | 94.5%
CC/C=C\C[C@H](O)C/C=C1/C(=O)C(Cl)=C[C@@H]1C/C=C\CCCC(=O)OC | -16.9% (active) | -85.5% (active) | -43.7% (active) | -55.3% (active) | -71.2% (active) | -83.7% (active) | -92.1% (active) | -81.5% (active)
O=S(=O)(NCCCNc1nccc(-c2c(-c3ccc(F)c(O)c3)nc3sccn23)n1)c1ccc(Cl)cc1 | 66.1% | 101% | 32.5% | 99.2% | 77.2% | 46.3% | 112% | 75.1%
CC(C)[C@H](CO)Nc1nc(Nc2ccc(C(=O)NCCNS(=O)(=O)c3cccc4c(N(C)C)cccc34)c(Cl)c2)c2ncn(C(C)C)c2n1 | 20.6% | -37.9% (active) | 0.754% (active) | 4.97% (active) | 6.04% (active) | 4.44% (active) | 15.7% | -9.33% (active)
NC(CC(N)C(=O)O)C(=O)O (stereo unspecified) | 92.9% | 105% | 103% | 104% | 98.7% | 102% | 99.3% | 113%
O=c1[nH]c(-c2cn(-c3ccc(Cl)cc3)nn2)nc2ccccc12 | 54.4% | 79.6% | 77.2% | 94.4% | 99.8% | 52% | 90% | 84.7%
Cc1ccnc2nc(C(=O)OCC(=O)Nc3ccc(-c4ccccc4)cc3)nn12 | 111% | 96.3% | 107% | 109% | 105% | 96% | 105% | 119%
